Assay results published in PubChem BioAssay AID1224921 (Broad Institute, 2016).
In all, about 1,400 compounds went through this assay and about 350 (25%) were called active. Inconclusive results (about 2%) are left out. The rule behind the calls is not given here. The list is a sample of the results. Measured potencies and affinities stand elsewhere.

assay: inhibitors of Clostridioides difficile proliferation – 4-point retest, confirmation (AID 1224921); conditions: Clostridioides difficile clinical isolate growth, OD600, 24 h, stronger effect = lower value; at 30 µM unless noted;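 note: plate controls were DMSO wells for no effect and levofloxacin 16 µg/mL wells for full effect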

Max activity, inactive:
C[C@@H]1CN([C@H](C)CO)C(=O)Cc2cc(N(C)C)ccc2O[C@@H]1CN(C)Cc1ccc(-c2ccccc2)cc1 13.4% [at 8 µM], C[C@@H]1CN([C@H](C)CO)S(=O)(=O)c2ccc(C#Cc3ccccc3)cc2O[C@H]1CN(C)C(=O)Nc1ccccc1 8.1% [at 8 µM], C[C@H](CO)N1C[C@H](C)[C@@H](CN(C)CC2CC2)Oc2cc(-c3ccc(F)cc3)ccc2S1(=O)=O 38%, N#C[C@H]1[C@@H](c2ccc(C#CC3CCCCC3)cc2)[C@@H](CO)N1S(=O)(=O)c1ccccc1 31.9% [at 8 µM], CN(C)CC(=O)N1[C@H](C#N)[C@H](c2ccc(C#CC3CCCCC3)cc2)[C@@H]1CO 14.2% [at 8 µM], CN(C)CC(=O)N1[C@@H](C#N)[C@H](c2ccc(C#CC3CCCCC3)cc2)[C@@H]1CO 22.7% [at 8 µM], N#C[C@H]1[C@@H](c2ccc(C#CC3CCCC3)cc2)[C@@H](CO)N1S(=O)(=O)Cc1ccccc1 29.9% [at 8 µM], Cc1ccccc1S(=O)(=O)N1[C@H](C#N)[C@@H](c2ccc(C#CC3CC3)cc2)[C@@H]1CO 26.6% [at 7.5 µM], CCCC#Cc1ccc([C@H]2[C@@H](CO)N(C(=O)C3CCCCC3)[C@H]2C#N)cc1 25.3% [at 8 µM], CCCC(=O)Nc1ccc2c(c1)C(=O)N(C)C[C@@H](OC)[C@H](C)CN(CC1CCOCC1)[C@H](C)CO2 -10.1%, CCC(=O)N[C@@H]1C=C[C@H](CC(=O)OC)O[C@H]1CO -12.4%, CN1CCN(C(=O)C[C@H]2C[C@H]3c4cc(NC(=O)Cc5ccncc5)ccc4O[C@H]3[C@H](CO)O2)CC1 13.8%, C[C@H](CO)N1C[C@H](C)[C@H](CN(C)Cc2ccc(C(F)(F)F)cc2)OCCCC[C@H](C)Oc2ccc(NC(=O)CCCN(C)C)cc2C1=O 31.1%, C[C@@H]1CN([C@@H](C)CO)C(=O)c2cc(/C=C/c3ccccc3)cnc2O[C@H]1CN(C)C(=O)NC1CCCCC1 -30.5% [at 8 µM], CCCN1C[C@@H](C)[C@H](OC)CN(C)C(=O)c2cc(NC(=O)COC)ccc2OC[C@@H]1C 15%, COc1cccc(S(=O)(=O)Nc2ccc3c(c2)[C@@H]2C[C@H](CC(=O)NC4CCCCC4)O[C@H](CO)[C@@H]2O3)c1 27.9%, COc1ccccc1CNC(=O)C[C@H]1C[C@@H]2c3cc(NC(=O)Nc4ccc(C(F)(F)F)cc4)ccc3O[C@@H]2[C@H](CO)O1 28%, COc1ccccc1CNC(=O)C[C@@H]1C[C@@H]2c3cc(NC(=O)Nc4ccc(C(F)(F)F)cc4)ccc3O[C@@H]2[C@H](CO)O1 28.8%, COc1ccccc1CNC(=O)C[C@H]1C[C@H]2c3cc(NC(=O)Nc4ccc(C(F)(F)F)cc4)ccc3O[C@H]2[C@@H](CO)O1 26.5%, CCCN1C[C@H](C)[C@H](OC)CN(C)C(=O)c2cc(NC(=O)c3cccc(F)c3)ccc2OC[C@H]1C 8.18% [at 8 µM], C[C@@H]1CN([C@H](C)CO)C(=O)c2ccccc2-c2ccccc2CO[C@H]1CN(C)C(=O)[C@H](C)c1ccccc1 15.9%, CC(C)CC#Cc1ccc2c(c1)O[C@@H](CN(C)CC1CCOCC1)[C@H](C)CN([C@H](C)CO)S2(=O)=O 29%, C[C@@H]1CN([C@H](C)CO)C(=O)Cc2cc(NC(=O)C3CC3)ccc2O[C@@H]1CN(C)Cc1ccc(Oc2ccccc2)cc1 25.1%, COc1ccccc1C#Cc1ccc2c(c1)O[C@H](CN(C)Cc1cccnc1)[C@@H](C)CN([C@@H](C)CO)S2(=O)=O 53.8%, CCS(=O)(=O)Nc1ccc2c(c1)C(=O)N(C)C[C@H](OC)[C@@H](C)CN(CC1CCCC1)[C@@H](C)CO2 -15.1% [at 8 µM], C[C@@H]1CN([C@@H](C)CO)S(=O)(=O)c2ccc(C#CC3CCCCC3)cc2O[C@@H]1CN(C)Cc1cccnc1 69.7%, C[C@@H]1CN([C@H](C)CO)S(=O)(=O)c2ccc(-c3ccccc3)cc2O[C@H]1CN(C)Cc1ccncc1 33.9%, COc1ccccc1C#Cc1ccc2c(c1)O[C@@H](CN(C)Cc1cccnc1)[C@H](C)CN([C@@H](C)CO)S2(=O)=O 26.4%, CC(C)C#Cc1ccc([C@@H]2[C@@H](C#N)N(C(=O)C3CCC3)[C@H]2CO)cc1 32.2% [at 8 µM], C[C@@H]1CN([C@@H](C)CO)S(=O)(=O)c2ccc(C3=CCCCC3)cc2O[C@H]1CN(C)Cc1ccncc1 29.4%, CCCC#Cc1ccc2c(c1)O[C@H](CN(C)Cc1ccncc1)[C@@H](C)CN([C@H](C)CO)S2(=O)=O 11.6%, COCC(=O)Nc1ccc2c(c1)OC[C@H](C)N(Cc1cncnc1)C[C@@H](C)[C@@H](OC)CN(C)C2=O -11.6%, O=C(Nc1cc(F)ccc1F)N[C@H]1CC[C@@H](CC(=O)N2CCc3ccccc3C2)O[C@H]1CO -5.46% [at 0.5 µM], O=C(C[C@H]1C=C[C@@H](NC(=O)c2ccccn2)[C@H](CO)O1)NCc1cc(F)cc(F)c1 7.65%, CO[C@H]1CN(C)C(=O)c2cc(NC(=O)c3ccccc3)ccc2OC[C@H](C)N(CC2CC2)C[C@H]1C -5.21% [at 8 µM], O=C(Nc1cc(F)ccc1F)N[C@@H]1CC[C@H](CC(=O)N2CCc3ccccc3C2)O[C@@H]1CO 29.6%, CCCC#Cc1ccc2c(c1)O[C@H](CN(C)Cc1cccnc1)[C@@H](C)CN([C@H](C)CO)S2(=O)=O 41%, CO[C@H]1CN(C)C(=O)c2cc(NC(C)=O)ccc2OC[C@H](C)N(Cc2nccs2)C[C@H]1C 16%, O=C1O[C@@H](c2ccccc2)[C@@H](c2ccccc2)N2[C@@H](c3ccc(O)cc3)[C@]3(C(=O)Nc4ccc(C#CC5=CCCCC5)cc43)[C@@H](C(=O)O)[C@H]12 28.7% [at 8 µM]
